Reference: PubChem BioAssay
Activity calls are given as the source filed them.

Experiments:
[1] = system: Wnt5a (protein binding on small-molecule microarray); assay: Wnt5a binders on small-molecule microarray, primary screen, biophysical, 635/667 nm fluorescence (AID 1142); settings: 635 nm fluorescence, higher = more signal;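 also: fluorescence read at 667 nm with signal to noise per printed feature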
[2] = cell viability in Huh7 cells, primary screen, cytotoxicity control for HCV replication inhibitor project, CellTiter-Glo luminescence, basal, 48 h (AID 1143); settings: Huh7 HCV replicon, higher = more signal, called active from +8 up or from −8 down;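 also: Huh7 hepatoma cells carrying a hepatitis C replication reporter with no stimulus; test concentration not given here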
[3] = CREB reporter modulators without forskolin, primary screen, cell-based, PC12, CRE-LacZ reporter, unstimulated (AID 1145); settings: no forskolin, luminescence, 4.5 h, higher = more signal, called active from +8 up or from −8 down
[4] = CREB reporter modulators under forskolin, primary screen, cell-based, PC12, CRE-LacZ reporter, forskolin-stimulated (AID 1146); settings: luminescence, 4.5 h, higher = more signal, called active from +8 up or from −8 down;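 also: PC12 cells with 6xCRE LacZ reporter stimulated by forskolin 10 µM; beta-galactosidase reporter signal reflecting CREB driven transcription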
[5] = target: Streptavidin (Streptomyces avidinii) (UniProt P22629); assay: streptavidin binders on small-molecule microarray, primary screen, artefact control for SMM compound annotation, biophysical, 635/667 nm fluorescence (AID 1147); settings: streptavidin binding, higher = more signal;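 also: signal reflects streptavidin binding to arrayed compounds as a control protein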
Streptavidin (Streptomyces avidinii), sequence (P22629 whole entry, looked up): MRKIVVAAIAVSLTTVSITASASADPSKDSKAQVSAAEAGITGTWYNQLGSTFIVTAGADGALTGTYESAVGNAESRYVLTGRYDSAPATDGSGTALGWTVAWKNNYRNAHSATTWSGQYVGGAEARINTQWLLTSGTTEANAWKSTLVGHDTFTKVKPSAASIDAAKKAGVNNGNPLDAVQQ

[6] = small-molecule binders of probe aInhba, primary screen, biochemical, small-molecule microarray, 635/667 nm fluorescence (AID 1148); settings: higher = more signal;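 also: score merges 667nm spot fluorescence with signal-to-noise for antibody binding to printed compounds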
Torsin-1A (Homo sapiens) [7] = target: Torsin-1A (Homo sapiens) (UniProt O14656); assay: torsin A binders from cell lysate, primary screen, small-molecule microarray, wild-type, 635/667 nm (AID 1149); settings: COS7 hTOR1A-WT lysate, 635 nm fluorescence, higher = more signal
Torsin-1A (Homo sapiens), sequence (O14656 whole entry, looked up): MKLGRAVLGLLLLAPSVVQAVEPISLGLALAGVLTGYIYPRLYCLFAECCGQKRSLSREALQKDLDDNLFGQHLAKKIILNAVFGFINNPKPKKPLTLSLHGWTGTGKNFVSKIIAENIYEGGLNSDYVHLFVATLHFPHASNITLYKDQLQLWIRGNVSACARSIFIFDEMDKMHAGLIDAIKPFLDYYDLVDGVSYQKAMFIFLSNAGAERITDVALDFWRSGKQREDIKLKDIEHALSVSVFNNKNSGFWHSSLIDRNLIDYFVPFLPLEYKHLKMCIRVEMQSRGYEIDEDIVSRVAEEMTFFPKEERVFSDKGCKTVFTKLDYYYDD

Torsin-1A (Homo sapiens) [8] = target: Torsin-1A (Homo sapiens) (UniProt O14656); assay: small-molecule binders of mutant TOR1A in lysate, primary screen, cell lysate, small-molecule microarray, COS7 lysate, 635/667 nm fluorescence (AID 1150); settings: COS7 hTOR1A mutant lysate, 635 nm fluorescence, higher = more signal;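 also: score pools 667 nm emission and signal to noise measuring lysate protein binding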
[9] = system: Sonic hedgehog protein (Shh); assay: small-molecule binders of Shh protein, primary screen, biochemical, small-molecule microarray, 635/667 nm fluorescence (AID 1151); settings: small-molecule microarray binding, 635 nm fluorescence; higher = more signal;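 also: Shh protein binding to compounds spotted on small-molecule microarray slides; score combines spot fluorescence intensity with signal-to-noise across triplicate slides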
[10] = E. coli DRC41 culture turbidity changes, primary screen, E. coli filamentation inducer project, strain DRC41, OD650, 48 h (AID 1152);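 also: E. coli MC1000 strain DRC41 lacking acrAB efflux pump and sulA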; settings: E. coli DRC41 (acrAB sulA), higher = more signal, called active from +8 up or from −8 down
[11] = small-molecule binders of probe aLefty1, primary screen, biochemical, small-molecule microarray, 635/667 nm fluorescence (AID 1153); settings: higher = more signal;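 also: score merges spot fluorescence with signal-to-noise ratio from the scanned slide images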
[12] = PSAC antagonists in infected red cells, primary screen, cell-based, P. falciparum Indochina, OD700, 1 h (AID 1154); settings: P. falciparum Indochina infected RBC osmotic lysis, higher = more signal, called active from +8 up or from −8 down
[13] = PSAC antagonists in infected red cells, primary screen, cell-based, P. falciparum Indochina, OD700, 2 h (AID 1155);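 also: lysis reports solute entry through the parasite surface anion channel PSAC; channel blockers reduce lysis of infected cells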; settings: P. falciparum Indochina infected erythrocytes, osmotic lysis OD700; higher = more signal, called active from +8 up or from −8 down
[14] = osmotic lysis modulators in infected erythrocytes, primary screen, PSAC antagonist project, cell-based, P. falciparum Indochina, OD700, 3 h (AID 1156); settings: higher = more signal, called active from +8 up or from −8 down
[15] = PSAC antagonists in infected red cells, primary screen, cell-based, P. falciparum Indochina, OD700, 18 h (AID 1157); settings: P. falciparum Indochina infected erythrocytes, osmotic lysis OD700, 18 h; higher = more signal, called active from +8 up or from −8 down
[16] = modulators of S6 phosphorylation in cells, primary screen, cell-based, A549, cytoblot, luminescence, serum-stimulated (AID 1158); settings: A549 phospho-S6 cytoblot, 5 h, higher = more signal;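 also: serum-stimulated A549 lung adenocarcinoma cells; signal is phosphorylated S6 detected by cytoblot immunostaining with HRP secondary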
[17] = target: NADPH oxidase 2 (Homo sapiens) (UniProt P04839); assay: NOX2-dependent H2O2 signal modulators, primary screen, NOX inhibitor project, cell-based, HEK293-NOX2, PMA-stimulated, Amplex Red fluorescence (AID 1159); settings: 45 min, higher = more signal, called active from +8 up or from −8 down; also: test concentration not given here
NADPH oxidase 2 (Homo sapiens), sequence (P04839 whole entry, looked up): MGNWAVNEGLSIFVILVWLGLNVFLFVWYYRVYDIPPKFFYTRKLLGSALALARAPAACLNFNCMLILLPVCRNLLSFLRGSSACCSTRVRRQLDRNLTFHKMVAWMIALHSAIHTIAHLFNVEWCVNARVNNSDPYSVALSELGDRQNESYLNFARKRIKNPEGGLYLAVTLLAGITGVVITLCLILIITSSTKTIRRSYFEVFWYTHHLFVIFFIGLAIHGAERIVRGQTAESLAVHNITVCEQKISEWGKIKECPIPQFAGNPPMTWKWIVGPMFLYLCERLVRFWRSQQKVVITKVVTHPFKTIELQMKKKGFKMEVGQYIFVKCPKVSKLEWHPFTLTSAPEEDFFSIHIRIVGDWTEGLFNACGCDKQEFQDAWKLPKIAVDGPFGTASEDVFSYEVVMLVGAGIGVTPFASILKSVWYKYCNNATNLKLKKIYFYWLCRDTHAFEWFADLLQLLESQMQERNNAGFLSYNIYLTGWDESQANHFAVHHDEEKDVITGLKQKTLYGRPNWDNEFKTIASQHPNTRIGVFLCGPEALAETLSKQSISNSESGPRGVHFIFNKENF

[18] = target: NADPH oxidase 4 (Homo sapiens) (UniProt Q9NPH5); assay: NOX4-dependent H2O2 signal modulators, primary screen, NOX inhibitor project, cell-based, HEK293-NOX4, tetracycline-induced, Amplex Red fluorescence (AID 1160); settings: 45 min, higher = more signal, called active from +8 up or from −8 down
NADPH oxidase 4 (Homo sapiens), sequence (Q9NPH5 whole entry, looked up): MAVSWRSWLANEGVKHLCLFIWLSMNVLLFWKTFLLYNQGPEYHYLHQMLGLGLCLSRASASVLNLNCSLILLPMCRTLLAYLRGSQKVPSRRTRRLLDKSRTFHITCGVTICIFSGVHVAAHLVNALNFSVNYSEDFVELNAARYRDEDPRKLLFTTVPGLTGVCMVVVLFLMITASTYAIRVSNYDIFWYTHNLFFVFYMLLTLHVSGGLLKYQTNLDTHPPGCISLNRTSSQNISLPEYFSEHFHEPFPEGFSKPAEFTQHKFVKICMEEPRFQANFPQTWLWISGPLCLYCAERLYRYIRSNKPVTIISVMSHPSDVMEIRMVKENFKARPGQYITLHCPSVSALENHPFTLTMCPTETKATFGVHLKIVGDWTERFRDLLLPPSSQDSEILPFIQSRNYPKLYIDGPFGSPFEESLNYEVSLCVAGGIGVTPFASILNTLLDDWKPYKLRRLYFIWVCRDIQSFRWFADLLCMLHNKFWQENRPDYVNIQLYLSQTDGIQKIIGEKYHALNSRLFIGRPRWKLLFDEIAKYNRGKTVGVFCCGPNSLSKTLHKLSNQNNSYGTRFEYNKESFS

[19] = target: NADPH oxidase 5 (Homo sapiens) (UniProt Q96PH1); assay: NOX5-dependent H2O2 signal modulators, primary screen, NOX inhibitor project, cell-based, HEK293-NOX5, Amplex Red fluorescence (AID 1161); settings: HEK293-NOX5, ionomycin, 45 min, higher = more signal
NADPH oxidase 5 (Homo sapiens), sequence (Q96PH1 whole entry, looked up): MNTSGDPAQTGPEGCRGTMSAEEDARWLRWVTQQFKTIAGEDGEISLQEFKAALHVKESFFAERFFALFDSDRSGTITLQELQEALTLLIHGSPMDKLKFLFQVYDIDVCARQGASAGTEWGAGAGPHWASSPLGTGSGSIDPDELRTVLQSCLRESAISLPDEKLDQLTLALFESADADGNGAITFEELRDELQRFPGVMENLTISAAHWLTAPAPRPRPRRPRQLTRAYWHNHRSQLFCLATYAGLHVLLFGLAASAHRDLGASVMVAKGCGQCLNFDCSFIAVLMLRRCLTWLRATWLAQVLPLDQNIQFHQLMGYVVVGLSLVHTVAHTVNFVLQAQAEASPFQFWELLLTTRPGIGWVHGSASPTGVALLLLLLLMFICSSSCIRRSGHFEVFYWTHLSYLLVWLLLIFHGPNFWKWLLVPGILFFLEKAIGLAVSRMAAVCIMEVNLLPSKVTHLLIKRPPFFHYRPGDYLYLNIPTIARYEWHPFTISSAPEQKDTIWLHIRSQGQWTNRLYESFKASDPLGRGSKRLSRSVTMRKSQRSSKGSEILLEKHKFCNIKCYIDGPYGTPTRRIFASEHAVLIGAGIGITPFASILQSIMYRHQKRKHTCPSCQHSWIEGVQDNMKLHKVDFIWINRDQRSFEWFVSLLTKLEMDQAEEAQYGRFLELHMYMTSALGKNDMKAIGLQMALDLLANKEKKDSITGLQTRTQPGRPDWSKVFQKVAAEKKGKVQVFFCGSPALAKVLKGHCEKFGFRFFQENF

[20] = A549 cell viability effects, profiling panel, calcein-AM fluorescence, 48 h, basal (AID 1162); settings: higher = more signal; also: test concentration not given here

| Structure (SMILES) | composite z-score [1] | z-score [2] | z-score [3] | z-score [4] | composite z-score [5] | composite z-score [6] | composite z-score (Torsin-1A (Homo sapiens) [7]) | composite z-score (Torsin-1A (Homo sapiens) [8]) | composite z-score [9] | z-score [10] | composite z-score [11] | z-score [12] | z-score [13] | z-score [14] | z-score [15] | z-score [16] | z-score [17] | z-score [18] | z-score [19] | z-score [20] |
| --- | --- | --- | --- | --- | --- | --- | --- | --- | --- | --- | --- | --- | --- | --- | --- | --- | --- | --- | --- | --- |
| COc1ccc([Si](C)(C)[C@H]2[C@H](CC(=O)N(CCO)Cc3ccccc3)O[C@@]3(C(=O)N(Cc4ccc(N5CCC5=O)cc4)c4ccccc43)[C@@H]2C)cc1 | -0.161 | -2.68 (inactive) | 1.82 (inactive) | -0.316 (inactive) | -0.161 | -0.128 | 0.162 | 0.294 | 0.407 | 1.33 (inactive) | -0.188 | 27.1 (active) | 21.7 (active) | 0.241 (inactive) | 2.17 (inactive) | 1.39 | 0.946 (inactive) | 1.25 (inactive) | 2.96 | -0.0126 |
| C=C(C(=O)CC[C@H](OC(C)=O)c1ccc(CO)o1)C(C)C | 0.0615 | -4.37 (inactive) | 1.09 (inactive) | -0.949 (inactive) | -0.469 | 0.353 | 0.154 | -0.248 | 0.937 | 1.27 (inactive) | -0.215 | 1.55 (inactive) | -0.558 (inactive) | 0.68 (inactive) | -1.83 (inactive) | 2.5 | -0.0262 (inactive) | 0.382 (inactive) | -0.706 | -0.708 |
| O=C(O)[C@H]1C[C@H]2C(=O)NCC(=O)N2[C@H]1c1cccc(OCCO)c1 | 0.0144 | -0.812 (inactive) | 0.285 (inactive) | -0.736 (inactive) | 0.42 | 0.263 | 0.836 | 0.654 | 0.821 | 2.08 (inactive) | 1.24 | 9.23 (active) | 1.29 (inactive) | -1.73 (inactive) | 0.818 (inactive) | 0.617 | 1.81 (inactive) | 1.52 (inactive) | 1.61 | -0.24 |
| CC(C)C[C@@H]1NC(=O)[C@@H]2C[C@H](C(=O)NCCCCCNC(=O)CS)[C@H](c3cccc(OCCO)c3)N2C1=O | 0.257 | -1.59 (inactive) | 0.147 (inactive) | -1.09 (inactive) | 0.811 | 0.0207 | 1.31 | 0.824 | 2.03 | 1.8 (inactive) | 0.348 | 3.21 (inactive) | -0.422 (inactive) | -1.74 (inactive) | -1.93 (inactive) | 0.955 | 2.24 (inactive) | 0.84 (inactive) | 0.00283 | 0.221 |
| O=C1c2ccccc2[C@@]2(Cc3ccccc3N(CC(F)(F)F)C2=O)[C@H](c2ccc(CO)cc2)N1Cc1ccccc1C(F)(F)F | -0.388 | -1.02 (inactive) | -0.556 (inactive) | -1.56 (inactive) | -1.04 | -0.224 | -1.41 | -0.322 | -0.643 | 1.43 (inactive) | -0.23 | 0.0937 (inactive) | -0.926 (inactive) | 0.593 (inactive) | -1.39 (inactive) | 0.936 | 0.0968 (inactive) | 0.396 (inactive) | 1.09 | 1.73 |
| [N-]=[N+]=Nc1ccccc1[C@H]1OC(c2ccc(OCCCO)cc2)=N[C@@]1(Cc1ccccc1)C(N)=O | 0.792 | -3.44 (inactive) | 0.862 (inactive) | -1.89 (inactive) | 1.92 | 0.329 | 0.596 | 0.622 | 0.281 | 1.99 (inactive) | 0.752 | 31.6 (active) | 28.4 (active) | 1.64 (inactive) | 7.66 (inactive) | 1.8 | -1.71 (inactive) | 0.363 (inactive) | -0.45 | -0.297 |
| COC(=O)C1=CC(c2ccc(CO)cc2)=CC(c2cccs2)N(C)C=C1C(=O)OC (stereo not given) | -0.246 | -3.59 (inactive) | -0.348 (inactive) | -0.534 (inactive) | 0.295 | -0.0471 | 0.503 | 0.634 | 0.335 | 2.46 (inactive) | 0.571 | 6.76 (inactive) | 0.0213 (inactive) | -0.64 (inactive) | -1.49 (inactive) | 1.67 | -1.48 (inactive) | -2.33 (inactive) | -1.44 | 0.126 |
| C[N+](C)(C)CCCCNC(=O)[C@@H]1C[C@@H]2C(=O)NCC(=O)N2[C@@H]1c1cccc(OCCO)c1 | 0.857 | -1.08 (inactive) | -0.939 (inactive) | -0.689 (inactive) | 0.461 | 0.124 | 1.87 | 1.1 | 2.16 | 1.78 (inactive) | -0.221 | 2.68 (inactive) | -1.12 (inactive) | -2.75 (inactive) | -1.98 (inactive) | 0.855 | -1.42 (inactive) | -0.57 (inactive) | 0.766 | 1.59 |
| CCCC[C@@H](O)C1=C(C)C[C@H]2C(=O)N(C)C(=O)[C@H]2[C@H]1CO | -0.0163 | -1.36 (inactive) | 0.0423 (inactive) | -2.14 (inactive) | -0.242 | -0.0736 | 0.0651 | -0.0216 | 1.18 | 3.62 (inactive) | -0.239 | 3.54 (inactive) | -0.526 (inactive) | -0.224 (inactive) | -1.56 (inactive) | 0.8 | -1.32 (inactive) | 0.914 (inactive) | 0.794 | 2.36 |
